Test results as given in PubChem BioAssay (EPA / NIEHS).
Records with an inconclusive call do not appear. Activity calls are given as the source filed them. Rule for the calls: active = hit-call score of the fitted dose curve at least 0.9, where 1 is the maximum; inconclusive = response in the unintended direction; inactive = score below 0.9.

Experiment: ACEA_ER_80hr: ACEA Biosciences xCELLigence Real-Time Cell Analysis on Estrogen Receptor Agonism for Proliferation (AID 2282667)
Conditions: T47D proliferation, impedance (xCELLigence), 80 h
Experimental: ACEA_ER is a cell-based, single-readout assay that uses T47D, a human breast cell line, with measurements taken at 80 hours after chemical dosing in a 96-well plate, although TO2 (mc0.srcf) used a 384-well plate. Differences in plate size can be ignored given data normalization.ACEA_ER_80hr is one of two assay component(s) measured or calculated from the ACEA_ER assay. It is designed to make measurements of real-time cell-growth kinetics, a form of growth reporter, as detected with electrical impedance signals by Real-Time Cell Electrode Sensor (RT-CES) technology.Data from the assay component ACEA_ER_80hr was analyzed into 1 assay endpoint. This assay endpoint, ACEA_ER_80hr_Positive, was analyzed in the positive analysis fitting direction relative to DMSO as the negative control and baseline of activity. Using a type of growth reporter, measures of the cells for gain-of-signal activity can be used to understand the signaling at the pathway-level as they relate to the gene ESR1. Furthermore, this assay endpoint can be referred to as a primary readout, because this assay has produced multiple assay endpoints where this one serves a signaling function. To generalize the intended target to other relatable targets, this assay endpoint is annotated to the nuclear receptor intended target family, where the subfamily is steroidal.
The xCELLigence system Multi-E-Plate stations were used to measure the time-dependent response to chemicals. Each compound was tested in an eight-point, 1:4 serial dilution series starting at a maximum final concentration of 100 uM. A maximum starting concentration of 0.5% DMSO was present in the 100 uM chemical samples and was diluted along with the test article dilution series. The screen was performed in biological duplicate using two separate, 96-well, E-Plates 96 for each dilution series (n = 2). Positive controls (MG132 and E2) and a negative control (assay media) were tested in quadruplicate on each testing plate. […] Reference compounds were tested with 8 concentrations with 1:5 serial dilutions. All screening was carried out by ACEA Biosciences, Inc. (San Diego, CA). T-47D cells purchased from ATCC were maintained in RPMI1640 media supplemented with 10% characterized fetal bovine serum (FBS). […] Cells were then detached and seeded in E-Plates 96 in assay medium. After overnight monitoring of growth once every hour, compounds were added to […] cells and remained in the medium until the end of the experiment. Cellular responses were then recorded once every 5 min for the first 5 h, and once every hour for an additional 100 h.

Compound	outcome	AC50
CCC(CC)CO	inactive	
CCCCCCCCCCCCCCCCCC(=O)OCCCCCCCCCCCCCC(C)C	inactive	
CN(C)CCCNCCCN(C)C	inactive	
NCCCOCCOCCOCCCN		10.2 µM (active)
C=CCS(=O)(=O)O	inactive	
CC1=CCC(C(C)(C)O)CC1 (stereo not given)	inactive	
O=S(=O)(O)c1cc(S(=O)(=O)O)c2c(N=Nc3ccccc3)c(O)ccc2c1	inactive	
COc1ccccc1NC(=O)CC(C)=O		10.3 µM (active)
CC(=O)OC/C=C(C)/C=C/C=C(C)/C=C/C1=C(C)CCCC1(C)C	inactive	
CC(=O)N(C)C	inactive	
Nc1ccc(O)c(N)c1	inactive	
CCCCOCC(C)OCC(C)O (stereo not given)	inactive	
NNC(=O)OCc1ccccc1	inactive	
Cc1ccc(C(C)(C)O)cc1	inactive	
NC(=O)c1cccnc1	inactive	
CCCOC(=O)CC	inactive	
CC(C)(C)c1ccc(S)cc1	inactive	
CC(=O)Nc1cc(S(=O)(=O)O)cc2cc(S(=O)(=O)O)c(N=Nc3ccccc3)c(O)c12	inactive	
O=C(O)c1cc(C(=O)O)c(C(=O)O)cc1C(=O)O	inactive	
O=S1(=O)CC(Cl)(Cl)C(Cl)(Cl)C1	inactive	

Compound	outcome	AC50
CC(=O)CC(C)(C)C1CCCCC1	inactive	
N#CCCNCCC#N		0.274 µM (active)
CC(=O)CCC(=O)O	inactive	
CC(=O)Oc1c(C)c(C)c2c(c1C)CC[C@@](C)(CCC[C@H](C)CCC[C@H](C)CCCC(C)C)O2	inactive	
N[C@@H](CCC(=O)O)C(=O)O	inactive	
CN1CCc2cccc3c2[C@H]1Cc1ccc(O)c(O)c1-3	inactive	
O=C(Nc1cccc(Cl)c1)OCC#CCCl	inactive	
C1=COCCC1	inactive	
O=C(O)C1=NN(c2ccc(S(=O)(=O)O)cc2)C(=O)C1	inactive	
CCCc1ccc(N)cc1	inactive	
CC1COC(=O)O1 (stereo not given)	inactive	
CC(C)Cc1ccccc1	inactive	
O=C1Cc2ccccc2C1	inactive	
CCCCCCC(C)O (stereo not given)	inactive	
CCCCCCCCCCO[C@@H]1O[C@H](CO)[C@@H](O)[C@H](O)[C@H]1O	inactive	
CC(C)C(=O)OCC=Cc1ccccc1	inactive	
CC/C=C\CCCCCCCCCCOC(C)=O	inactive	
CCOC(=O)CC(C)C	inactive	
Cc1cccc(C)c1	inactive	
CCCCCCCOC(C)=O	inactive	
